Shown are actives, neighbours in structure and some others; about 21% of the full set was active somewhere.
CHX counter: Cycloheximide Counterscreen for Small Molecule Inhibitors of Shiga Toxin; max response, %; AID 2314, 2010; cell reporter, cycloheximide protein synthesis inhibition counterscreen; 12% of 300,000 active; in the data active means max response mostly above about 13%, no sharp cut-off; inactive means mostly below about 14%; further: read at 38.3 µM for the half of the compounds with a filed dose
Shiga inhibitor: A qHTS for Small Molecule Inhibitors of Shiga Toxin; AID 2315, 2010; Vero cells, Shiga toxin protein synthesis inhibition reporter; inhibition, % at 38.7 µM; 9.2% of 290,000 active; in the data active means inhibition mostly above about 28%, no sharp cut-off; inactive means mostly below about 43%
HCV inh: qHTS Assay for Inhibitors of Hepatitis C Virus (HCV); Huh7.5.1 HCVcc-Cre infection, luciferase reporter, 44 h; Potency, µM (highest dose often 41.8 µM), actives largely listed as inhibitors; 3.4% of 340,000 active
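Whole-lifecycle infectious HCVcc-Cre system; cells 1,000/well, compound then virus (~0.5 moi) added 4 h after plating, 44 h culture. Luciferase read 15 sec following 15 min substrate incubation, room temp.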
Pf growth 96h: Primary qHTS for delayed death inhibitors of the malarial parasite plastid, 96 hour incubation; Potency, µM (titrated, usually from 28.7 µM), usual class: inhibitors; P. falciparum luciferase reporter growth, 96 h; 6.9% of 320,000 active
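Plates of compound plus infected erythrocytes (2% hematocrit, 0.05% parasitemia final) incubate 96 hours, 37 C, 5% CO2. Detection reagent added; reduced luminescence from the parasites' luciferase reporter flags inhibition.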
HCMV antiviral: qHTS Assay for inhibitors of the human cytomegalovirus (HCMV); HFF cells, HCMV-luciferase reporter, 72 h; stronger effect = lower value; activity change, negative = inhibition, % at 57.5 µM; 4.5% of 410,000 active; in the data active means activity change below about -60%; inconclusive means no clear call, values can overlap the other calls; inactive means above about -39%
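Steps: HFFs plated, 16 h 37C; compounds added; HCMV-luciferase added to MOI 1 PFU/cell; 72 h 37C; OneGlo reagent, 5 min room temperature; luminescence read, normalized to controls.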
Pf growth 48h: Primary qHTS for delayed death inhibitors of the malarial parasite plastid, 48 hour incubation. Potency, µM (highest dose often 28.7 µM), usual class: inhibitors. 5.9% of 310,000 active. P. falciparum luciferase growth in erythrocytes, 48 h
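Luciferase-expressing parasites in RBCs, 2% Hct / 0.1% parasitemia final; RPMI 1640 + 0.5% Albumax; 37 C, 5% CO2, one generation; luminescence read-out, lower signal = inhibition.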
A number is an active result; . = inactive; ? = inconclusive; / = no result given; + = active, no number; ! = a repeat was not active. Unless noted, the call rests on the fitted dose curve; in most records, active means well fitted inhibition curve with a large enough effect; inconclusive means small, poorly fitted or top-dose-only effect, or another doubt; inactive means no such curve, though single readings can be large or run the other way.

SMILES	CHX counter	Shiga inhibitor	HCV inh	Pf growth 96h	HCMV antiviral	Pf growth 48h
COc1ccc(C2c3ccc4ccccc4c3Oc3ncn(CCCN(C)C)c(=N)c32)cc1 (configuration not stated)	.	.	?	1.7µM	-64	1.7µM
O=C(O)c1ccc(Oc2ccc(C(F)(F)F)cn2)cc1	15	.	.	.	.	.
O=C(COc1ccccc1Cl)Nc1ccc2c(c1)OCCO2	45	87	?	.	.	.
CCc1cc(C(c2cccc(OC)c2)N2CCOCC2)c(NC(=O)c2ccccc2)s1 (configuration not stated)	37.6	.	?	?	.	?
O=C(NC(=O)c1ccccc1)Nc1ccc(-c2cc(C(F)(F)F)nn2-c2ccccc2)cc1	/	/	/	/	.	/
O=C(O)c1ccccc1OCCN1CCCC1=O	.	.	.	.	.	.
O=C(Nc1ccccc1O)c1ccc(Cl)cc1	42	95	.	?	.	5.9µM
CCCCCCSc1nnc(-c2cnn(-c3ccccc3)c2-n2cccc2)n1C	.	.	?	/	.	.
COc1cc(NC(=O)CN(C)S(=O)(=O)c2ccc3[nH]c4c(c3c2)CCCC4)cc(OC)c1OC	/	/	/	/	.	/
Cc1cc(C)c2c(C)c(C(=O)N3CCC(c4nc5ccccc5s4)CC3)oc2c1	/	/	/	/	.	/
CCc1ccc(NC(=O)c2ccc(F)c(S(=O)(=O)NC3CCCCCC3)c2)cc1	/	/	/	/	-78.9	/
O=C(COc1cccnc1[N+](=O)[O-])Nc1cc(S(=O)(=O)N2CCCCC2)ccc1Cl	.	.	.	.	.	.
COc1ccc(/C=C/C(=O)N(C)C2CCCCC2)cc1Br	26	78	.	.	?	.
O=C(C[C@@H]1C/C=C\CC[C@H](Cc2ccc(F)cc2)C(=O)OC[C@@H]2CCCN2C1=O)NCCO	/	/	.	/	.	/
COc1cccc(CNC(=O)COC(=O)CCS(=O)(=O)c2ccc(C)cc2)c1	/	/	.	.	.	.
CCOc1ccc(CNC(=O)Nc2ccc3c(c2)N(C)C(=O)c2ccccc2S3)cc1	/	/	/	/	-62	/
CCc1nnc(NC(=O)c2ccc(S(=O)(=O)N3CCCc4ccccc43)cc2)o1	.	.	?	/	-64.4	7.38µM
CN(NC(=O)c1cccc(Cl)c1)c1nc(-c2ccccc2)nnc1C(F)(F)F	.	.	.	?	.	.
COc1ccc(C(=O)NCCN(C)C)c2nc3ccccc3cc12	/	/	?	/	-99.7	/
O=C(NC1CC(=O)N(c2ccc(Cl)cc2)C1)C(=O)c1c[nH]c2ccccc12 (configuration not stated)	/	/	/	/	.	/
CC(C)CC(=O)Nc1cccc(-c2cn3cccnc3n2)c1	/	/	/	/	.	/
C/C(=N\NC(=S)Nc1cccc(C)c1)c1cc2ccccc2o1	.	.	?	8.3µM	.	?
CC(=O)c1ccc(OC(C)C(=O)OCC(=O)NCCc2ccccc2)cc1 (configuration not stated)	/	/	.	?	.	?
O=C(Nc1c(-c2ccccc2)nc2ccccn12)c1ccc(Br)cc1	/	/	/	/	.	/
C=CC(=O)Nc1cc2c(Nc3ccc(F)c(Cl)c3)ncnc2cc1OCCCN1CCOCC1	/	/	/	/	.	/
CSc1ccc(NC(=O)Nc2ccccc2C(N)=O)cc1	67	74	.	.	.	.
COc1ccc2c3c([nH]c2c1)C1(NCC3)C(=O)Nc2ccccc21 (configuration not stated)	.	.	.	?	.	?
O=S(=O)(c1ccc2nc(-c3ccccc3)[nH]c2c1)N1CCN(c2ccc(Cl)cc2)CC1	.	.	?	?	?	12µM
O=C(Oc1ccccc1)c1cccc(COC(=O)c2cnccn2)c1	36	+	.	/	?	.

From PubChem BioAssay
